# In the library only some 10% were active in any assay of this set; here they are far more common.
# PNC assembly inh: inhibitors of perinucleolar compartment assembly; 140,000 tested, 3.1% active; PC3M PTB-GFP, PNC prevalence imaging, 16 h; active compounds read low; activity change (PNC), negative = inhibition, % at 10 µM;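 active = readout at or below -70, meaning at least 70% loss of cells showing the perinucleolar compartment, a nuclear body marking cancer cells; inconclusive = readout between -30 and a set limit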;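 also: plate controls were DMSO wells for no effect and camptothecin positive control wells for full effect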
#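 PC3M cells stably expressing PTB-GFP, 750–1000 cells/well, treated 16 h at 37 °C with compound (23 nl of library stock), in duplicate. After paraformaldehyde fixation and Hoechst stain, imaged at 20x; PNC prevalence scored by image analysis.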
# HPGD block: inhibitors of human 15-hydroxyprostaglandin dehydrogenase (HPGD) | Potency, µM, inactives show top-dose activity change, negative = inhibition, usual class: inhibitors | 150,000 tested, 4.3% active | AID 894 | purified HPGD, NADH fluorescence kinetic, PGE2 substrate; also: potency is read from the fitted curve at half-maximal effect
# Target sequence (P15428 whole entry, looked up): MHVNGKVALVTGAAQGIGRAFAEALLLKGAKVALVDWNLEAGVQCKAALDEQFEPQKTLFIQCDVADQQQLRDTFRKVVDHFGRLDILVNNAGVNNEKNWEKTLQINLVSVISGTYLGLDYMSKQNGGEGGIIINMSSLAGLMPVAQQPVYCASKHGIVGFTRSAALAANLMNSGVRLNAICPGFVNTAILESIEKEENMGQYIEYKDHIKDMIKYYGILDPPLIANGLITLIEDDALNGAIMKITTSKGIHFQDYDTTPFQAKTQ
#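 20 nM HPGD preincubated 15 min at room temperature with compound in 50 mM Tris-HCl pH 8, 0.01% Tween 20. Started with 1 mM NAD+ and 30 uM prostaglandin E2; NADH fluorescence (360/450 nm) read 5 times over 30-s intervals, last minus first.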
# Lamin A splicing: modulators of lamin A splicing. HeLa LMNA splicing GFP/RFP minigene ratio, 48 h. Potency, µM (titrated, usually from 46.1 µM), for the others: top-dose ratio change, negative = inhibition, hits mostly inhibitors. 200,000 tested, 0.01% active; active = well fitted inhibition curve with a large enough effect in the signal ratio, with a control signal flat, not every such curve was filed as active; inconclusive = small, poorly fitted or top-dose-only effect, or effect the other way, or a change in a side signal; the % refers to the signal ratio; also: potency is read from the fitted curve at half-maximal effect
#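 S3 HeLa cells stably expressing lamin A-EGFP splicing minigene plus DsRed2, 600 cells/well, 48 h compound exposure at 37C. Laser-scanning cytometry; analysed as GFP (500-530 nm)/RFP (575-640 nm) total intensity ratio; 0.5% DMSO vehicle.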
# KinaseGlo FLuc: blocks Kinase-Glo luciferase, a counter-screen artifact. 200,000 tested, 0.28% active. Kinase-Glo luciferase, ATP luminescence, 8 min. Potency, µM (doses to about 38.3 µM), inactives show at the highest dose activity change, negative = inhibition, hits mostly inhibitors. Q27757; active = well fitted inhibition curve with a large enough effect; inconclusive = small, poorly fitted or top-dose-only effect; also: potency is read from the fitted curve at half-maximal effect; nearly all actives have a fitted effect of over 60% in size
#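 Luminescence was the read-out, taken after 8-minute incubation at ambient temperature. Luciferase turned over luciferin with 10 uM ATP in imidazole pH 7.2 buffer containing KCl, MgCl2, Tween 20 and BSA.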
# ALDH1A1 inh: inhibitors of human aldehyde dehydrogenase 1A1; P00352; Purified ALDH1A1, NADH fluorescence, propionaldehyde substrate; Potency, µM (titrated, usually from 75.3 µM), inactives show top-dose activity, negative = inhibition, actives largely listed as inhibitors; 220,000 tested, 7.3% active; AID 1030;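 also: potency is read from the fitted curve at half-maximal effect; plate controls were no enzyme wells and a reference inhibitor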
# * = called active by the depositor; ? = inconclusive; / = no result given; [ ] = dose if it differs, or a comment. Unless noted, calls follow the shape of the dose curve; as a rule, active = well fitted inhibition curve with a large enough effect (not every such curve was filed as active); inconclusive = small, poorly fitted or top-dose-only effect, or another doubt; inactive = no such curve, though single readings can be large or run the other way. Unless noted, % is scaled to controls: 0 for no effect and ±100 for the full control effect.
SMILES,PNC assembly inh,HPGD block,Lamin A splicing,KinaseGlo FLuc,ALDH1A1 inh
CCn1c(O)c(/C=C/C=C/C=Nc2ccccc2)sc1=S,/,/,19%[46 µM],-11%,?
COc1cc(Cl)ccc1NC(=S)N(CCCN1CCOCC1)Cc1cn(C)c2ccccc12,?,?,?,-5%,?
Cc1ccccc1COc1ccc(/C(O)=C2/C(=O)C(=O)N(CCCn3ccnc3)C2c2ccco2)cc1 (centres undefined),0,-27%,6%,-3%,11µM*
CCOC(=O)C1CCCN(C(=O)c2ccc3c(c2)N(Cc2cccc(Cl)c2)C(=O)c2ccccc2S3(=O)=O)C1 (centres undefined),/,/,1%[46 µM],/,/
O=C1CC(Sc2nnnn2-c2ccccc2)C(=O)N1c1cccc(Cl)c1 (centres undefined),39,32µM*,-6%,3%,0.79µM*
CCNc1nc(-c2cc(C)n(Cc3ccco3)c2C)cs1,/,/,/,-6%,?
CCN(Cc1ccncc1)Cc1c(O)ccc2ccccc12,/,/,/,1%,10µM*
[O-]/C(=C(\C(=S)Nc1cccc2ccccc12)[n+]1ccccc1)c1ccc(OC(F)F)cc1,/,/,3%[46 µM],-1%,19µM*
O=[N+]([O-])c1ccc(-n2nnnc2CN2CCCCC2)cc1,/,/,/,-1%,20µM*
CC(C)c1ccc(Nc2sc(C(=O)c3ccccc3)c(N)c2S(=O)(=O)c2ccccc2)cc1,/,/,8%[46 µM],/,/
CSC1=C(C#N)C(c2ccccc2Cl)C2=C(N1)c1ccccc1C2=O (centres undefined),41,?,7%,-3%,?
COc1ccc(C(=O)Nc2ccc3c(c2)Cc2ccccc2-3)cc1,?,?,3%,-1%,?
Cc1ccc(Oc2ccc(OCC(=O)NC(CC(C)C)C(=O)O)cc2)cc1 (centres undefined),/,/,-13%[46 µM],4%,6.3µM*
CC(C)=CCc1c(O)cc(O)c2c1O[C@H](c1ccccc1)CC2=O,/,-4%,/,-1%,-7%
CCN(CC)S(=O)(=O)c1cccc(-c2n[nH]c(=S)n2CC(C)C)c1,/,/,/,/,7.9µM*
CN1CCN(C(=O)c2ccc(C(F)(F)F)cc2)CC1,/,/,-13%[46 µM],-2%,9%
CC1CCCCN1C(=O)c1ccc(COc2ccc([N+](=O)[O-])cc2)o1 (centres undefined),?,22µM*,?,2%,14µM*
CC1CCCCN1C(=O)Nc1cccc(Cl)c1 (centres undefined),?,22µM*,1%,-5%,22µM*
COc1ccccc1Oc1nnnn1-c1ccc(C(N)=O)cc1,0,-8%,14%,15%,13µM*
Cc1ccc(NC(=O)Cn2cc(S(=O)(=O)N3CCCC3)c(S(=O)(=O)N3CCCC3)c2)cc1F,/,/,-11%[46 µM],/,/
O=C1C(Cl)=C(Sc2nnc3c4ccccc4c4ccccc4c3n2)C(=O)c2ccccc21,/,?,/,-6%[7.66 µM],?
CC(=O)Nc1ccc(C(=O)CSc2nc3ccccc3n2CC(=O)N2CCCC2)cc1,36,?,-4%,12%,25µM*
CCCCc1nc2c(c3c1C[C@H](C)OC3)CN(S(=O)(=O)c1ccccc1C(=O)OC)CC2,/,-8%,-11%[9.22 µM],-9%[7.66 µM],6%[13.5 µM]
O=C1CCCC2=C1C1(O)C(=O)c3ccccc3C1(O)O2 (centres undefined),4,-2%,23%,2%,4µM*
COc1ccc(CNC(=O)C2CCCN(C(=O)N3CCOc4ccccc43)C2)cc1 (centres undefined),/,/,2%[46 µM],/,/
SMILES,PNC assembly inh,HPGD block,Lamin A splicing,KinaseGlo FLuc,ALDH1A1 inh
N#CC1=C(SCC(=O)NC2CC2)NC(=O)C(C#N)C12CCCCC2 (centres undefined),21,-4%,9%,0%,13µM*
COCCCN=C1NN=C(c2cc(C)n(Cc3ccccc3Cl)c2C)CS1,/,/,/,-3%,25µM*
Cc1noc(C)c1C(=O)N1CCC[C@@]2(CCN(C(=O)NC(C)C)C2)C1,/,5%,/,0%,-1%
O=C(CO/N=C/c1ccccc1O)N1CCc2ccccc21,-20,-8%,-3%,1%,10µM*
Cc1c(NC(=S)N/N=C/C=C/c2ccc([N+](=O)[O-])cc2)c(=O)n(-c2ccccc2)n1C,-109*,-14%,-3%,-8%,-11%
CCOC(=O)c1c(NC(=O)C2=C(C)NC(=S)NC2c2ccc(CC)cc2)sc(C)c1C (centres undefined),-5,?,?,-2%,28µM*
COc1ccc(-c2c(-c3ccc(OCC(=O)NN)cc3O)n[nH]c2C(F)(F)F)cc1,?,-11%,0%,1%,13µM*
CCCNS(=O)(=O)c1ccc2nc(NC(=O)c3ccc(F)cc3)sc2c1,/,/,-7%[46 µM],/,/
O=C(CCCc1ccccc1)c1ccc2c(c1)OCCO2,?,-29%,?,-27%,?
O=C(Nc1ccc(Cl)cc1)C(c1ccccc1)N1CCOCC1 (centres undefined),/,/,/,-1%,18µM*
O=C(Nc1ccc(-c2nnc3n2CCCCC3)cc1)c1cc2ccccc2o1,-7,2.2µM*,-8%,-4%,-1%
Nc1nc(CSc2n[nH]c(-c3ccccc3)n2)nc(Nc2ccccc2)n1,-5,13µM*,-10%,1%,?
c1nc(NCCc2cnc[nH]2)c2[nH]cnc2n1,/,-14%,/,1%[7.66 µM],2%[13.5 µM]
O=[N+]([O-])c1ccc(NCCCNS(=O)(=O)c2ccccc2)cc1,/,/,7%[46 µM],0%,18µM*
Cc1ccc(C(C(=O)NC2CCCCC2)N2CCCC2)cc1 (centres undefined),-112*,-15%,-12%,-4%,11%
Cn1cnnc1Sc1nc2ccccc2nc1NS(=O)(=O)c1ccccc1,?,-18%,-1%,-2%,6%
CCN1C(=O)/C(=C/c2ccc(C)s2)SC1=Nc1ccc(OC)cc1,26,-14%,?,-3%,?
Cn1c(=O)n(C/C=C/c2ccccc2)c(=O)c2c1nc1n2CCN1c1ccc(F)cc1,/,/,-8%[46 µM],/,/
CCc1nn2c(=O)cc(COC(=O)CNC(=O)COc3ccc(C)cc3)nc2s1,/,/,-9%[46 µM],/,/
CCc1ccccc1NC(=O)CSc1nnc([C@H](CCSC)NC(=O)OC(C)(C)C)o1,12,-18%,-5%,12%,22µM*
COc1ccc(Cn2nnnc2CN(Cc2cc3cccc(C)c3[nH]c2=O)C2CCCC2)cc1,28,-16%,4%,-4%,?
Cc1ccc(NS(C)(=O)=O)c(C(=O)c2ccccc2)c1,-10,-10%,10%,-1%,-3%
O=C(CSc1nncc2ccccc12)N1CCOCC1,17,28µM*,-4%,-3%,?
O=C(Nc1ccc(C(F)(F)F)cc1)C1(c2cccs2)CCOCC1,/,/,20%[46 µM],/,/
COc1ccc(C=O)cc1OC(=O)C1(C)Cc2ccccc2C(=O)O1 (centres undefined),/,/,/,2%,5µM*
CCOc1ccc(Nc2nc3cc(S(=O)(=O)N(CC)CC)ccc3o2)cc1,-23,3.5µM*,?,2%,3.2µM*
CS(=O)(=O)c1ccc([C@H](O)[C@H](CO)NC(=O)C(Cl)Cl)cc1,/,0%,?,4%[17.1 µM],4%[20.9 µM]
O=C(NCc1ccc2c(c1)OCO2)c1cccs1,-26,28µM*,1%,-2%,9%
Cc1cc(O)c(C(c2ccc(F)cc2)N2CCN(c3ccccc3)CC2)c(=O)n1Cc1ccco1 (centres undefined),/,/,-12%[46 µM],/,/
C/C(=N\NC(=O)c1ccc(CN2CCOCC2)cc1)c1cccc([N+](=O)[O-])c1,-29,-6%,?,2%,19µM*

# High-throughput results deposited in PubChem BioAssay by National Center for Advancing Translational Sciences (NCATS).
